# Measured values from PubChem BioAssay (NCATS).
# Results filed as inconclusive are left out. A number with no mark means an inactive call. Activity calls are given as the source filed them. The call rests on the fitted dose curve; in most records, active means well fitted inhibition curve with a large enough effect; inconclusive means small, poorly fitted or top-dose-only effect; inactive means no such curve, though single readings can be large or run the other way.
# Assay: Primary qHTS for inhibitors of nuclear receptor binding SET domain protein 2 (NSD2) in an RCH-ACV wild type WT cells (2C) (AID 1645877); further: nearly all actives have a fitted effect of over 70% in size
# Conditions: RCH-ACV (leukaemia line) NSD2 WT (2C) viability, CellTiter-Glo, 72 h; series mostly up to 44.9 µM; activity change, negative = cell killing: at the top concentration
# On the % scale 0 is the no-effect control and ±100 the full control effect.
SMILES,outcome,"activity change, negative = cell killing"
C=CC(C)(CC/C=C(\C)C(=O)OC)OC1OC(COC(=O)CC(C)(O)CC(=O)O)C(OC2OC(CO)C(O)C(O)C2O)C(O)C1O (stereo not drawn),inactive [at 17.3 µM],–
COC(=O)c1cc(OC)c(O[C@@H]2O[C@@H](C)[C@H](O)[C@@H](O)[C@H]2O)c(OC)c1,inactive,–
CC/C=C\[C@H](O)[C@H](O)C1=C(C)C(=O)[C@]2(O1)C(=O)N[C@@](OC)(C(=O)c1ccccc1)[C@@H]2O,–,4.83% [at 17.3 µM]
CC1(C)CC[C@@]2(C(=O)O[C@@H]3O[C@H](CO)[C@@H](O)[C@H](O)[C@H]3O)C(C1)C1=CCC3[C@@]4(C)CC[C@@H](O[C@@H]5O[C@H](C(=O)O)[C@@H](O[C@@H]6OC[C@@H](O)[C@H](O)[C@H]6O)[C@H](O[C@@H]6OC[C@](O)(CO)[C@H]6O)[C@H]5O)C(C)(C)C4CC[C@@]3(C)[C@]1(C)C[C@H]2O (stereo partly drawn),–,-88.4% [at 9.23 µM]
CC1=CCC(C(C)(C)O[C@@H]2O[C@H](CO[C@@H]3O[C@@H](C)[C@H](O)[C@@H](O)[C@H]3O)[C@@H](O)[C@H](O)[C@H]2O)CC1 (stereo partly drawn),inactive [at 17.3 µM],–
C=C1CCC2C(C)(C(=O)OC)CCCC2(C)C1CCC(C)CC(=O)O (stereo not drawn),–,-15.5%
COc1cc(O)cc(C)c1C(=O)O[C@H]1[C@@H](OC(C)=O)[C@H](n2ccc(=O)[nH]c2=O)O[C@@H]1CO,–,3.39% [at 17.3 µM]
CC1OC(O[C@H]2CC[C@@]3(C)C(CC[C@]4(C)C3CC=C3C5CC(C)(C)CC[C@]5(C(=O)OC5OC(CO)C(OC6OC(COC7OCC(O)C(O)C7O)C(O)C(O)C6O)C(O)C5O)CC[C@]34C)C2(C)C)C(O)C(O)C1OC1OCC(OC2OCC(O)C(O)C2O)C(O)C1O (stereo partly drawn),–,2.24% [at 9.23 µM]
